Hits are enriched below; roughly 0.9% of the tested compounds scored in any of these assays.
PPARg SRC1 recr = PPARgamma-driven SRC-1 recruitment agonism; activation, % at 8 µM; PPARgamma-SRC-1 coactivator recruitment biochemical assay; P37231; 200,000 tested, 0.41% active; AID 631; in the data active means activation above about 19%;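 further: 0% = DMSO and 100% = reference agonist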
Target sequence (P37231 whole entry, looked up): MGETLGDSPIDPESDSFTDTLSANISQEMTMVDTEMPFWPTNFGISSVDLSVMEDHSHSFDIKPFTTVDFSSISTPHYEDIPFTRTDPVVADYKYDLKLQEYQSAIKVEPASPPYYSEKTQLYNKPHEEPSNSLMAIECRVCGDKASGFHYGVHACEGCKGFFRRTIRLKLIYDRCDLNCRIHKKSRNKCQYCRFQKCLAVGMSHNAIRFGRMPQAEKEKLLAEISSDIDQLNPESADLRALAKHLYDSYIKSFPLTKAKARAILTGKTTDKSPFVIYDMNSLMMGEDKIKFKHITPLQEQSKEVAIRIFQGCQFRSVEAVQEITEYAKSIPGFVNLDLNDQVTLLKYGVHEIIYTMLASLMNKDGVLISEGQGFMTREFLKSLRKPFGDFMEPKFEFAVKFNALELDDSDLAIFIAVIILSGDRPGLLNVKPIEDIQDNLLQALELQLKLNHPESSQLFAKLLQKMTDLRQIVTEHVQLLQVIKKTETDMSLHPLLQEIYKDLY
SRC3 TRFRET art = counter-screen for PPARgamma SRC-3 recruitment agonists: TR-FRET artefact; PPARgamma/SRC-3 format; hits give high values; TR-FRET ratio at 8 µM; 99,000 tested, 0.39% active; in the data active means TR-FRET ratio above about 2000
SRC1 TRFRET art = counter-screen for PPARgamma SRC-1 recruitment agonists: TR-FRET artefact. TR-FRET ratio at 8 µM. TR-FRET detection artefact counter-screen, emission ratio; hits give high values. 99,000 tested, 0.34% active; in the data active means TR-FRET ratio above about 2300
TR-FRET SRC-2 ct = TR-FRET artefact, counter-screen to PPARgamma/SRC-2 agonist assay; hits give high values; TR-FRET ratio at 8 µM; 200,000 tested, 0.4% active; AID 1049; in the data active means TR-FRET ratio above about 2000
PPARg SRC-3 ag = PPARgamma-driven SRC-3 recruitment agonism. P37231. biochemical PPARgamma/SRC-3 coactivator recruitment assay. activation, % at 8 µM. 200,000 tested, 0.26% active. AID 731; in the data active means activation above about 23%;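 further: 0% = DMSO and 100% = reference agonist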
PPARg SRC-2 ag = PPARgamma-driven SRC-2 recruitment agonism. activation, % at 8 µM. 200,000 tested, 0.34% active. PPARgamma LBD-SRC-2 recruitment, biochemical;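 further: 0% = vehicle and 100% = reference agonist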
PPARg SRC2 ag = confirmation of agonists of SRC-2 recruitment by human PPARgamma; shares compounds with PPARg SRC-3 ag; biochemical SRC-2 recruitment by PPARgamma; activation, % at 8 µM; 790 tested, 52% active; AID 1297;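 further: 0% = vehicle alone and 100% = reference agonist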
PPARg SRC1 conf = confirmation of agonists of SRC-1 recruitment by human PPARgamma; shares compounds with PPARg SRC-3 ag; PPARgamma–SRC-1 coactivator recruitment biochemical assay; activation, % at 8 µM; 790 tested, 43% active; in the data active means activation above about 20%;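 further: 0% = vehicle wells and 100% = reference agonist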
PPARg SRC3 conf = confirmation of agonists of SRC-3 recruitment by human PPARgamma. shares compounds with PPARg SRC-3 ag. biochemical PPARgamma-SRC-3 coactivator recruitment, agonist mode. activation, % at 8 µM. 790 tested, 29% active. AID 1301; in the data active means activation above about 24%;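 further: 0% = vehicle wells and 100% = reference agonist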
Starred values were filed as active, the others as inactive; . = no result given. Unless noted, no stated cut-off is given here; in the data, active means activation above about 22%; inactive means the rest.

SMILES	PPARg SRC1 recr	SRC3 TRFRET art	SRC1 TRFRET art	TR-FRET SRC-2 ct	PPARg SRC-3 ag	PPARg SRC-2 ag	others
O=C(CSc1ccccc1)Nc1ccc(C(=O)Nc2ccc(O)cc2)cc1	26*	1821	1849	1725	18	37*	PPARg SRC2 ag=30*;PPARg SRC1 conf=22*;PPARg SRC3 conf=18
C=CCn1c(=S)[nH]c2scc(-c3cccs3)c2c1=O	68*	3585*	3938*	3332*	42*	76*	PPARg SRC2 ag=78*;PPARg SRC1 conf=55*;PPARg SRC3 conf=47*
COc1ccccc1CNC(=O)CSc1cc(=O)n(C)c2ccccc12	22*	1939	2191	2116*	10	25*	PPARg SRC2 ag=7;PPARg SRC1 conf=9;PPARg SRC3 conf=5
COC(=O)c1cc(NC(=O)c2ccc(F)cc2)cc(C(=O)OC)c1	-2	1380	1709	1358	4	1
CC(=O)c1cc(NC(=O)c2ccc(Cl)cc2)c(=O)oc1/C=C/N(C)C	20*	.	.	1524	12	6	PPARg SRC2 ag=12;PPARg SRC1 conf=8;PPARg SRC3 conf=9
CCOC(=O)CSc1cc(=O)n(C)c2cc(Cl)ccc12	77*	.	.	3535*	97*	68*	PPARg SRC2 ag=43*;PPARg SRC1 conf=26*;PPARg SRC3 conf=28*
CN1/C(=C\C(=O)c2ccco2)C(C)(C)c2ccccc21	5	.	.	1942	26*	19	PPARg SRC2 ag=19;PPARg SRC1 conf=11;PPARg SRC3 conf=13
c1cc(CNC2C3CC4CC(C3)CC2C4)ccn1 (stereo not drawn)	2	1732	2069	1516	7	3
CCOc1ccc(CNc2ccc(N3CCCC3)cc2)cc1	12	.	.	1770	22	29*	PPARg SRC2 ag=11;PPARg SRC1 conf=5;PPARg SRC3 conf=6
CC(=O)Nc1cccc2c1C(=O)N(c1ccc(OC(C)=O)cc1)C2=O	7	1754	1564	1713	0	3
COC(=O)CSc1nc(C)c(C(=O)Nc2ccccc2C)c(-c2ccc(Cl)cc2)c1C#N	-6	2162*	1720	1652	-1	-4
CC(C)c1ccccc1-n1c(SCC(=O)N2CCc3ccccc3C2)nc2ccccc2c1=O	3	1635	1834	1633	2	10
Cc1ccc(NS(=O)(=O)c2cc(C(=O)NCCSc3ccc(C)cc3)ccc2C)cc1	20*	.	.	1621	10	21	PPARg SRC2 ag=9;PPARg SRC1 conf=14;PPARg SRC3 conf=17
O=C(Nc1nc2ccccc2s1)C1CC(=O)N(c2ccc(F)cc2)C1 (stereo not drawn)	-1	.	.	1511	0	1
CCCCOC(=O)C(C)Nc1n[nH]c(=S)[nH]c1=O (stereo not drawn)	14	.	.	1892	26*	21	PPARg SRC2 ag=27*;PPARg SRC1 conf=27*;PPARg SRC3 conf=16
CCCn1c(O)c(C=Nc2ccccc2)sc1=S	-4	1466	1715	1498	-2	-3
O=C(CSc1ncnc2c1oc1ccccc12)Nc1cccc(Cl)c1	11	.	.	1548	33*	25*	PPARg SRC2 ag=27*;PPARg SRC1 conf=22*;PPARg SRC3 conf=19
O=[N+]([O-])c1ccc(COc2cccc(CNc3ccc(F)cc3)c2)cc1	-2	1639	1914	1394	-4	-3
COc1c(C)cc(C(=O)C2CCCN(C(=O)/C=C/c3ccccn3)C2)cc1C (stereo not drawn)	6	1629	1623	1715	-3	0
CCOC(=O)c1c(C)[nH]c(C)c1C(=O)CSc1nc2ccccc2c(=O)n1-c1ccc(CC)cc1	3	1640	1883	1617	2	6
COc1ccccc1NC(=O)COc1ccc(CO)cc1Cl	4	.	.	1492	-1	0
O=C(CSc1c2c(nc3cc(Cl)ccc13)CCCC2)NCCN1CCOCC1	27*	2338*	2381*	2224*	19	32*	PPARg SRC2 ag=16;PPARg SRC1 conf=13;PPARg SRC3 conf=13
COc1cc(/C=N/Nc2nc3ccccc3[nH]2)ccc1O	7	1195	2030	1560	14	9
CC(C)CCN1CCN(Cc2ccc(Oc3ncccn3)cc2)CC1CCO (stereo not drawn)	-1	1525	1614	1741	-3	3
COc1ccccc1CN1CCNC(=O)C1CC(=O)NCc1cn(C)nc1C (stereo not drawn)	4	1686	1939	1448	6	3
SMILES	PPARg SRC1 recr	SRC3 TRFRET art	SRC1 TRFRET art	TR-FRET SRC-2 ct	PPARg SRC-3 ag	PPARg SRC-2 ag	others
COc1cc2oc(=O)c(Br)c(C)c2c(OC)c1OC	41*	.	.	2553*	62*	46*	PPARg SRC2 ag=40*;PPARg SRC1 conf=34*;PPARg SRC3 conf=24*
NC(=S)N1OC[C@@H]2COc3ccc4ccccc4c3[C@@H]21	-3	1434	1758	1409	3	-3
O=C1CSC2=NCN(c3ccc4c(c3)OCO4)CN12	2	.	.	1524	-5	-8
Cc1cc(-c2sccc2Br)nc(-n2cccc2)n1	22*	2170*	2236	1890	10	11	PPARg SRC2 ag=18;PPARg SRC1 conf=14;PPARg SRC3 conf=13
OC(CNCCC1C=Nc2ccccc21)Cn1c2ccc(Cl)cc2c2cc(Cl)ccc21 (stereo not drawn)	-5	1624	1845	1500	-1	9
O=c1c2oc3ccccc3c2ncn1Cc1ccccc1F	-1	.	.	1439	1	6
Cn1c(N)c(C(=O)c2ccc(Cl)cc2)c(=O)n(C)c1=O	-2	1739	1960	1575	3	11
CCOc1ccc(NC(=O)CSc2nnc(COc3c(C)cccc3C)o2)cc1	-1	.	.	1486	5	3
O=C(Oc1c(Br)cc(Br)c2cccnc12)N1CCCCC1	29*	1960	2129	1691	5	15	PPARg SRC2 ag=11;PPARg SRC1 conf=5;PPARg SRC3 conf=7
COC(=O)c1cc(Br)c(=O)n(-c2ccccn2)c1	6	.	.	1459	-8	-4
CCOc1ccc(Br)cc1C(=O)N/N=C/c1ccc([N+](=O)[O-])cc1	9	1542	1882	1653	3	12
CCOC(=O)c1cc(Br)c(=O)n2ccccc12	32*	.	.	2044*	32*	39*	PPARg SRC2 ag=17;PPARg SRC1 conf=16;PPARg SRC3 conf=12
COc1ccc(/C=N/c2c(-c3ccco3)nc3ccccn23)cc1OC	34*	.	.	1874	29*	23*	PPARg SRC2 ag=17;PPARg SRC1 conf=8;PPARg SRC3 conf=6
CCCCN(CC)C(=O)CSc1cc(=O)n(C)c2ccccc12	55*	.	.	2446*	74*	51*	PPARg SRC2 ag=32*;PPARg SRC1 conf=20*;PPARg SRC3 conf=21
CCCCn1c(SCC(=O)Nc2cc(C)on2)nc2ccccc2c1=O	22*	.	.	1385	13	-6	PPARg SRC2 ag=6;PPARg SRC1 conf=5;PPARg SRC3 conf=4
CCn1c(=O)cc(SCC(=O)N2CCN(c3ccccc3F)CC2)c2ccccc21	30*	.	.	2381*	34*	42*	PPARg SRC2 ag=36*;PPARg SRC1 conf=23*;PPARg SRC3 conf=24*
c1ccc(C2=Nn3c(nnc3-c3ccco3)SC2)cc1	-8	1472	1816	1549	1	7
CCCCCCN1C=CC(=C/C=C(\C#N)C(=O)OCC)C=C1	21*	.	.	1710	15	20	PPARg SRC2 ag=7;PPARg SRC1 conf=4;PPARg SRC3 conf=4
COc1ccc(O)c(/C=N/Nc2nc3ccccc3[nH]2)c1	7	1959	2218	1754	21	26*	PPARg SRC2 ag=8;PPARg SRC1 conf=8;PPARg SRC3 conf=9

Screens from PubChem.
